# Records with an inconclusive call do not appear. A call without a number means that no potency is given here. Activity calls are given as the source filed them. Unless noted, calls follow the shape of the dose curve; as a rule, active = well fitted curve in the direction sought with a large enough effect; inconclusive = small, poorly fitted or top-dose-only effect, or another doubt; inactive = no such curve, though single readings can be large; an effect the other way counts as inactive or inconclusive.
# Key:
# [1] = Validation of Assay for Modulators of Lamin A Splicing (AID 1459; active = well fitted curve in the direction sought with a large enough effect in the signal ratio; the % refers to the signal ratio;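 also: cells exposed to compound for two days before reading; ratio rise marks activators and ratio drop marks inhibitors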)
# Method in brief: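 Splicing correction read as GFP (500-530 nm) over DsRed2 (575-640 nm) object intensity after 48 h compound exposure of reporter HeLa S3 clones (600 cells/well, 2% FBS medium); ancitabine and cycloheximide titrations, 0.5% DMSO as vehicle.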
# [2] = biological target: Alpha-galactosidase A (Homo sapiens) (UniProt P06280); experiment: Counterscreen for Glucocerebrosidase Inhibitors: qHTS Assay for Human alpha-Galactosidase at pH 4.5 (AID 992)
# Method in brief: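 Concentration-response curves (0.7 nM to 77 uM final) were modeled with the Hill equation to give AC50. Reactions: 2 nM enzyme, 80 uM fluorogenic alpha-galactoside, pH 4.5 citric acid buffer, 20 min, room temperature.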
# [3] = biological target: alpha-glucosidase (Oryza sativa, rice) (UniProt Q653V4); experiment: Counterscreen for Glucocerebrosidase Inhibitors: qHTS Assay for Rice alpha-Glucosidase at pH 5.0 (AID 997)
# Method in brief: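 Rice alpha-glucosidase (4 nM final) with 400 uM 4-methylumbelliferyl-alpha-D-glucopyranoside in citrate buffer pH 5.0, 20 min at room temperature, stopped at pH 10; fluorescence 365/440 nm, compounds 0.7 nM–77 uM, AC50 from Hill fits.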
# [4] = Cell Viability - LYMP2-021 (AID 974);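 also: compound exposure lasts 24 hours at 37 °C; nearly all actives have a fitted effect of over 55% in size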
# Method in brief: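 Concentration-response cytotoxicity in a human lymphoblastoid line: 24 hr treatment at 37 C in complete culture medium, tetraoctylammonium bromide as positive control, luminescent ATP quantitation as viability measure.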
# [5] = Cell Viability - LYMP2-023 (AID 975);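 also: cellular ATP measured by luciferase luminescence as viability proxy; series mostly up to about 92 µM; nearly all actives have a fitted effect of over 55% in size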
# Method in brief: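 Concentration-dependent drop in intracellular ATP measures acute cytotoxicity in a human lymphoblastoid line treated for 24 hours in complete culture medium. AC50 values are taken from Hill-equation fits of qHTS data.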
# [6] = Cell Viability - LYMP2-025 (AID 976); also: series mostly up to about 92 µM
# Method in brief: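 In qHTS format, LYMP2-025 lymphoblastoid cells in complete culture medium received compound for 24 hr; ATP-based CellTiter-Glo signal gave viability, with AC50 derived by Hill equation.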
# [7] = Cell Viability - LYMP2-002 (AID 977); also: series mostly up to about 92 µM
# Method in brief: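 Luminescent ATP readout (CellTiter-Glo, 30 min room temperature) after 24 h compound exposure at 37 C of a human lymphoblastoid line, 2500 cells/well. AC50 values derived by standard Hill fitting of qHTS concentration-response data.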
# [8] = Cell Viability - LYMP2-006 (AID 978); also: series mostly up to about 92 µM; nearly all actives have a fitted effect of over 60% in size
# Method in brief: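 Potency values are Hill-fit AC50s for decreases in intracellular ATP (CellTiter-Glo luminescence). LYMP2-006 lymphoblastoid cells, 2500 per well, were exposed to compound in complete culture medium for 24 hr at 37 C.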
# [9] = Cell Viability - LYMP2-007 (AID 979);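 also: cells exposed to compound for 24 h before reading; nearly all actives have a fitted effect of over 60% in size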
# Method in brief: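 Acute toxicity is scored as a concentration-dependent fall in intracellular ATP in human lymphoblastoid cells treated 24 hr at 37 C, measured by luciferase luminescence; Hill-equation modelling yields AC50.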
# [10] = Cell Viability - LYMP2-008 (AID 980); also: nearly all actives have a fitted effect of over 60% in size
# Method in brief: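 Acute cytotoxicity is scored as concentration-dependent loss of cellular ATP in a human lymphoblastoid line after 24 hr treatment at 37 C. ATP is quantified by luciferase luminescence.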
# [11] = Cell Viability - LYMP2-010 (AID 981); also: nearly all actives have a fitted effect of over 55% in size
# Method in brief: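 Acute toxicity is scored as a concentration-dependent loss of cellular ATP in human lymphoblastoid cells after 24 hr compound exposure in complete medium. Tetraoctylammonium bromide is the positive control.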
# [12] = Cell Viability - LYMP2-012 (AID 982);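 also: cellular ATP by luciferase luminescence where a drop means cytotoxicity; cells exposed to compound for one day before reading; nearly all actives have a fitted effect of over 55% in size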
# [13] = Cell Viability - LYMP2-014 (AID 983); also: series mostly up to about 92 µM; nearly all actives have a fitted effect of over 50% in size
# Method in brief: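 Decrease in intracellular ATP after 24 hr treatment at 37 C, measured by luciferase luminescence, indicated cytotoxicity. Concentration-response data were fitted with the standard Hill equation to give AC50.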
# [14] = Cell Viability - LYMP2-016 (AID 984); also: nearly all actives have a fitted effect of over 55% in size
# Method in brief: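 Cytotoxicity was scored by luminescent ATP content (CellTiter-Glo) after 24 h compound exposure at 37 C of a human lymphoblastoid line at 2500 cells/well. Concentration-response data were fitted to the Hill equation for AC50.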
# [15] = Cell Viability - LYMP2-020 (AID 986)
# Method in brief: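 Acute cytotoxicity in a human lymphoblastoid line is scored as a concentration-dependent fall in cellular ATP after 24 hr at 37 C in complete medium. The positive control is tetraoctylammonium bromide, and potency is given as Hill-fit AC50.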
# [16] = Cell Viability - LYMP2-022 (AID 987); also: nearly all actives have a fitted effect of over 55% in size
# Method in brief: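 Acute toxicity in a human lymphoblastoid line is scored as decreased intracellular ATP after 24 hr compound treatment at 37 C. ATP is measured by CellTiter-Glo luminescence; curves are fitted with the Hill equation to give AC50.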
# [17] = Cell Viability - LYMP2-024 (AID 988); also: nearly all actives have a fitted effect of over 60% in size
# Method in brief: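 Acute toxicity is measured as concentration-dependent loss of intracellular ATP in a human lymphoblastoid line treated 24 hours at 37 C. Luciferase luminescence quantifies ATP; AC50 values come from standard Hill-equation modelling.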
# [18] = Cell Viability - LYMP2-026 (AID 989); also: nearly all actives have a fitted effect of over 50% in size
# Method in brief: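 Concentration-dependent loss of intracellular ATP in human lymphoblastoid cells after 24 hr at 37 C, quantified by luciferase luminescence. AC50 derived from standard Hill equation.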
# [19] = Cell Viability - LYMP1-002 - Assay at 24 hr (AID 993)
# Method in brief: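 qHTS, LYMP1-002 lymphoblastoid, 24 h cpd, 37 C, CellTiter-Glo ATP luminescence; AC50 via Hill eq.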
# [20] = Cell Viability - LYMP1-002 - Assay at 40 hr (AID 994); also: nearly all actives have a fitted effect of over 60% in size
# Method in brief: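 Viability in the human lymphoblastoid line was measured as intracellular ATP via CellTiter-Glo after 40 hr compound exposure. Tetraoctylammonium bromide served as positive control.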
# Chain of Alpha-galactosidase A (Homo sapiens) (P06280 whole entry, looked up): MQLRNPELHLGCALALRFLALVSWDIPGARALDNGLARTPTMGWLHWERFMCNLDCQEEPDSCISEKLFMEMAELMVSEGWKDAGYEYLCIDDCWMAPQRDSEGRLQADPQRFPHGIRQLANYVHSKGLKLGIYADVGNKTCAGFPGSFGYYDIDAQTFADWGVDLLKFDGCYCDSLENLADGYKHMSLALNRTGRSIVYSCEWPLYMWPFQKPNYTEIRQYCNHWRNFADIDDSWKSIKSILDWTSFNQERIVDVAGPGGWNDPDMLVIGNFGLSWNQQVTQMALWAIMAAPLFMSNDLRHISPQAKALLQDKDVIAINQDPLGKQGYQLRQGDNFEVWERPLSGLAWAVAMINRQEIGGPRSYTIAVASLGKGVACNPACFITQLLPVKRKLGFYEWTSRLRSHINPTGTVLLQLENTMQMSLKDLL
structure (smiles),measurement,setting,value
CCCCCN(CCCCC)C(=O)C(CCC(=O)O)NC(=O)c1ccc(Cl)c(Cl)c1 (centres undefined),outcome,[1],inactive
CC(=O)OC(C)C[N+](C)(C)C (centres undefined),outcome,[1],inactive
Cc1ccc(S(=O)(=O)NC(=O)NN2CCCCCC2)cc1,outcome,[2],inactive
same,outcome,[3],inactive
same,outcome,[1],inactive
CC(C)NCC(O)c1cc(O)cc(O)c1 (centres undefined),outcome,[1],inactive
O=C(O)CP(=O)(O)O,outcome,[1],inactive
CCc1c(C)[nH]c2c1C(=O)C(CN1CCOCC1)CC2 (centres undefined),outcome,[2],inactive
same,outcome,[1],inactive
Cc1nc2ccccn2c(=O)c1CCN1CCC(C(=O)c2ccc(F)cc2)CC1,outcome,[1],inactive
c1ccc2c(c1)CCCC2C1=NCCN1 (centres undefined),outcome,[1],inactive
Cc1cc(C)c(/C=C2\C(=O)Nc3ccccc32)[nH]1,outcome,[1],inactive
CCOC(=O)C1=C(C)NC(C)=C(C(=O)OC)C1c1cccc([N+](=O)[O-])c1 (centres undefined),outcome,[1],inactive
COc1cc(C(=O)OCCCN2CCCN(CCCOC(=O)c3cc(OC)c(OC)c(OC)c3)CC2)cc(OC)c1OC,outcome,[1],inactive
CC(C(=O)O)c1ccc(CC2CCCC2=O)cc1 (centres undefined),outcome,[1],inactive
COCCOC(=O)C1=C(C)NC(C)=C(C(=O)OC(C)C)C1c1cccc([N+](=O)[O-])c1 (centres undefined),outcome,[1],inactive
COc1cc(Cc2cnc(N)nc2N)cc(OC)c1OC,outcome,[4],inactive
same,outcome,[5],inactive
same,outcome,[6],inactive
same,Potency,[7],inactive
same,Potency,[8],inactive
same,outcome,[9],inactive
same,outcome,[10],inactive
same,Potency,[11],inactive
same,Potency,[12],inactive
same,outcome,[13],inactive
same,outcome,[14],inactive
same,Potency,[15],inactive
same,Potency,[16],inactive
same,Potency,[17],inactive
same,outcome,[18],inactive
same,outcome,[19],inactive
same,Potency,[20],inactive
same,outcome,[3],inactive
same,outcome,[1],inactive
CN/C(=C\[N+](=O)[O-])NCCSCc1ccc(CN(C)C)o1,outcome,[3],inactive
same,outcome,[1],inactive
COC(=O)[C@@H](N)Cc1ccc(O)c(O)c1,outcome,[3],inactive
same,outcome,[1],inactive

# From PubChem BioAssay (NCATS)
